Screens deposited in PubChem BioAssay by several laboratories.
This is a sample that favours compounds with a hit; in the whole collection about 0.68% have one here.
RN4220 kill = growth inhibition of S. aureus RN4220, primary screen, OD600; hit rate 0.33% among 330,000; 16 h; AID 1259311, 2017; inhibition, % (no concentration beside the values); in the data active = inhibition above about 85%;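 note: plate controls were untreated cells for no effect and reference antibiotic for full effect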
Mtb betalactam = beta-lactam sensitization of Mtb H37Rv, H37Rv; inhibition, % at 25 µM; hit rate 0.27% among 330,000; AID 434955, 2010; M. tuberculosis H37Rv growth with meropenem, percent inhibition; call rule not given here;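 note: growth measured after seven days incubation then overnight dye step; 0% = bacteria only wells and 100% = bacteria with antibiotic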
Mtb hypoxia rep = PubChem AID 1159583; fluorescence inhibition, % (no concentration beside the values); M. tuberculosis hypoxia-regulated fluorescent reporter, fluorescence; hit rate 0.1% among 300,000; in the data active = fluorescence inhibition mostly above about 23%, no sharp cut-off; inactive = mostly below about 17%
Sa ugtP lethal = growth inhibition of ugtP-null S. aureus, primary screen, RN4220 ugtP deletion, OD600. 16 h. growth inhibition, % (test concentration not listed). hit rate 0.54% among 330,000. AID 1259309, 2017; in the data active = growth inhibition above about 68%;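 note: plate controls were untreated wells for no effect and antibiotic for full effect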
Mtb UGM inh = M. tuberculosis UGM enzyme inhibitors, primary screen, biochemical, fluorescence polarization, single point. UDP-galactopyranose mutase (Mycobacterium tuberculosis (strain ATCC 25618 / H37Rv)), …. purified UGM, fluorescence polarization probe displacement. hit rate 0.06% among 320,000. inhibition, % at 10 µM. AID 504406, 2011; in the data active = inhibition above about 10%, passing the limit was not always enough
Rv3671c inh = Rv3671c serine protease inhibitors, primary screen, biochemical, fluorescence polarization, M. tuberculosis H37Rv; inhibition, % at 5.96 µM; hit rate 0.048% among 320,000; P9WHR9; AID 2606, 2010; in the data active = inhibition above about 38%;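 note: extracellular domain of Rv3671c used as enzyme; 0% = enzyme with DMSO and 100% = no enzyme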
Target sequence (P9WHR9 whole entry, looked up, the tested form may be a part): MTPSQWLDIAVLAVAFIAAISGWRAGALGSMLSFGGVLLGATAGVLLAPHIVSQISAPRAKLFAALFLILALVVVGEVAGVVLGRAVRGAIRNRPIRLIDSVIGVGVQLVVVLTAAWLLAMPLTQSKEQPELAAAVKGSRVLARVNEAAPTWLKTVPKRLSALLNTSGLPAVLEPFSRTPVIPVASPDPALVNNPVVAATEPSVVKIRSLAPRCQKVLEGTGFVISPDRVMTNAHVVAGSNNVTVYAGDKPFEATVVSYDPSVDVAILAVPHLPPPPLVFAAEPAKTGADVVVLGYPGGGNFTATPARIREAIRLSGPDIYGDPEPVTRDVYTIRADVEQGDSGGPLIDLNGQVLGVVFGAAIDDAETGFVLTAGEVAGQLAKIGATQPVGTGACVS
An asterisk follows results filed as active; ? = inconclusive; . = no result given.

SMILES | RN4220 kill | Mtb betalactam | Mtb hypoxia rep | Sa ugtP lethal | Mtb UGM inh | Rv3671c inh
Nc1ccc(C2(c3ccc(N)cc3)c3ccccc3C(=O)c3ccccc32)cc1 | -3 | -1 | 7 | 4 | 2 | -2
COc1ccc(-c2sc3ccccc3c2-c2ccc(OCCN(C)C)cc2)cc1 | 101* | 100 | 47* | 100* | -1 | 14
COc1ccc(C(=O)C=Cc2ccc(O)cc2)c(O)c1CC=C(C)C | 27 | . | 7 | 73 | . | .
C(=Nc1nc2ccccc2n1CCN1CCOCC1)c1cccs1 | -11 | . | 17 | -3 | . | .
CC1CCN(c2nc3ccccn3c(=O)c2C=O)CC1 | 9 | -3 | 45* | 4 | 1 | 7
CN(C)C1C(=O)C(C(N)=O)=C(O)[C@@]2(O)C(=O)C3=C(O)c4c(O)cccc4[C@@](C)(O)C3C(O)C12 (stereo not given in full) | 100* | . | . | 99* | . | .
COCc1ccccc1C1=CC(=O)CC(c2ccc(F)cc2)C1 (stereo not given) | 2 | . | 4 | 5 | . | .
CN1/C(=C/c2cccc[n+]2CCO)Sc2ccccc21 | -5 | -9 | -1 | -1 | -4 | -5
O=C(O)CCCN1C(=O)/C(=C\c2ccc(-c3nc4ccccc4s3)o2)SC1=S | 47 | . | 12 | 100* | 2 | 0
N#C/C(=C\C=C\c1ccccc1)c1nc(-c2ccc3c(c2)OCO3)cs1 | . | 56 | . | . | 20* | 1
NC1=NC[C@@H](CC2CCCCC2)N1CCc1cc(C(F)(F)F)cc(C(F)(F)F)c1 | 100* | 100 | . | 100* | -3 | -3
O=C(COC(=O)Cc1ccc(Cl)cc1)NCc1cccs1 | 0 | 7 | 29* | 7 | 0 | 6
COc1ccc(-c2nc(/C=C3\C(C)=Nc4ccccc43)c(O)o2)cc1 | 91* | 31 | 6 | 92* | -2 | -25
OCC1OC(OC2C(CO)O[C@@](O)(CO)C2O)C(O)C(O)C1O (stereo not given in full) | 9 | . | 7 | -3 | . | .
O=S1(=O)CCOC2Cc3ccccc3C2N1Cc1cccc(Cl)c1 (stereo not given) | 13 | . | 6 | 16 | . | .
O=C(Nc1ccc(Cl)c(Cl)c1)ON=Cc1ccncc1 | 100* | . | 5 | 101* | . | .
Cc1ccccc1C(=O)NC(=S)Nc1ccccc1N1CCCC1 | 0 | -6 | -6 | 85* | 0 | -45
O=C(O)CCN1C(=O)/C(=C/c2ccc(-c3nc4ccccc4s3)o2)SC1=S | 99* | . | 22 | 1 | -3 | -1
FC(F)Sc1ccc(NC(=S)NC2CCCCC2)cc1 | -2 | 4 | 5 | -29 | -4 | -3
O=C(NC(NC(=S)Nc1ccc(Cl)cc1Cl)C(Cl)(Cl)Cl)c1cccc([N+](=O)[O-])c1 (stereo not given) | 87* | 74 | -9 | 73 | -2 | -268
CCOC(=O)/C=C(\C)Sc1cc(O)c2ccccc2c1O | 97* | . | 12 | 93* | . | .
Cc1ccc(S(=O)(=O)c2nnn3c2nc(NCCCN2CCCC2=O)c2ccccc23)cc1C | 5 | 5 | 17 | -1 | 0 | -7
O=C(NC1CC1)C1=CC(c2csc3ccccc23)CC(OCCCCO)O1 (stereo not given) | 6 | . | 9 | 4 | . | .
CCn1c(O)c(N=NC(=O)c2ccc(CSc3nncn3C)cc2)c2ccccc21 | 5 | 94 | 42* | 1 | -2 | -10
COC(=O)C1=C(c2ccc3ccccc3c2)CC2CCC1N2C(=O)N1CCOCC1 (stereo not given) | 5 | . | 10 | 6 | . | .
SMILES | RN4220 kill | Mtb betalactam | Mtb hypoxia rep | Sa ugtP lethal | Mtb UGM inh | Rv3671c inh
COc1cc(/C=C2\SC(=S)N(NS(=O)(=O)c3ccc(C)cc3)C2=O)ccc1O | 86* | 5 | 12 | 71 | -11 | -48
COc1ccc(/C=C/C(=O)c2c(O)cc(C)oc2=O)c(OC)c1 | -16 | 93 | 8 | 100* | 1 | -9
Oc1c(Cl)cccc1Cc1cc(Cl)cc(Cl)c1O | 100* | . | 12 | 100* | . | .
Clc1ccc(OCCCNCc2ccccc2)c2ccccc12 | 100* | 100 | 12 | 95* | -1 | 1
CCCCN(CC)S(=O)(=O)c1ccc(C(=O)Nc2nnc(-c3cccs3)o2)cc1 | 93* | 94 | -7 | 95* | -1 | -3
CC1CN(C(C)CO)C(=O)c2cccc(N(C)C)c2OC1CN(C)Cc1ccncc1 (stereo not given) | 11 | . | 2 | 10 | . | .
O=C(CCl)c1ccc2c(c1)CCN2C(=O)C1CCCCC1 | 98* | 100 | 9 | 99* | 0 | 3
Cc1ccccc1CN1C(C(C)C)COCCS1(=O)=O (stereo not given) | 9 | . | 13 | -3 | . | .
O=C(OCCN1C(=O)c2cccc3c(N4CCOCC4)ccc(c23)C1=O)c1cccc(Cl)c1 | 3 | -2 | -2 | -4 | 25* | -23
CC(NC(=O)OCc1ccccc1)C(=O)NC(Cc1c[nH]c2ccccc12)C(=O)O (stereo not given) | 6 | . | 1 | 3 | . | .
CSc1nc(Cl)c(Cc2ccc(OC(C)C)cc2)c(N(C)C)n1 | -13 | 11 | 6 | 94* | -4 | -1
CCC(=O)Nc1ccc(C(=O)Cn2ncc(Cl)c(Cl)c2=O)cc1 | . | -4 | . | . | 6 | -3
O=C(NCCSc1ccccc1)c1ccc(Br)cc1 | -5 | 38 | 21 | 5 | 0 | -13
CC1=NN(c2ccccc2)C(=O)/C1=C/C=C/C=C/N(C)C | -5 | 13 | 63* | -6 | 1 | -52
CC(=NNC(=O)c1ccc(C)cc1)c1c(C)[nH]n(-c2ccccc2)c1=O | 10 | . | 2 | 5 | . | .
COC(=O)C1=C(c2ccc(-c3ccccc3)c(F)c2)CC2CCC1N2C(=O)NCCCOC(C)C (stereo not given) | 7 | . | -6 | -18 | . | .
CCOC1OC(C(=O)NC2CC2)=CC(c2ccc3c(c2)OCO3)C1CCCO (stereo not given) | 6 | . | 11 | 5 | . | .
COCC(=O)Oc1c(Sc2ccccc2[N+](=O)[O-])c(C)nn1C(C)(C)C | 8 | -1 | 14 | 7 | 0 | -7
CC1CN(c2nc3nonc3nc2N2CCSCC2)CC(C)O1 (stereo not given) | 2 | . | -4 | -6 | . | .
O=C(Nc1nc(-c2cccs2)c(C(=O)C(F)(F)F)s1)c1ccco1 | 49 | -1 | 8 | 57 | 3 | 1
Cc1nn(C)c(C(=O)Sc2cccc(Cl)c2)c1[N+](=O)[O-] | 27 | -3 | 5 | 93* | -1 | 9
O=C(Nc1cccnc1)Nc1cc(Cl)cc(Cl)c1 | 100* | 74 | -5 | 99* | 2 | -92
O=C(/C=C(\O)c1ccc(Cl)cc1)C(=O)NNC(=O)C(O)(c1ccccc1)c1ccccc1 | -6 | ? | . | 92* | 0 | 15
COc1ccc(C2CC(=O)C=C(c3cccc(Cl)c3)C2)cc1OC (stereo not given) | 5 | . | 14 | 3 | . | .
Oc1ccc(Cl)c2cccnc12 | 97* | . | 3 | 98* | . | .
